Results filed as inconclusive are left out. Calls of active or inactive are those of the source.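 Rule for the calls, unless noted: active = normalized viability below 100% at a tested concentration; inactive = the rest.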

The text below walks through data of PubChem BioAssay.

Test [1] is described as follows: viability loss in pontine glioma line – cell-based, SU-DIPG-XVII, MIPE5.0, CellTiter-Glo, qHTS, dose response (AID 1347060; cut-off not given, nearly all actives have AC50 up to about 26 µM;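 for AC50: cells exposed to compound for 48 hours before viability readout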). As to conditions: CellTiter-Glo ATP luminescence.
Test [2] is described as follows: viability loss in pontine glioma line – cell-based, SU-DIPG-XIII, MIPE4.0, CellTiter-Glo, qHTS, dose response (AID 1347061; cut-off not given, nearly all actives have AC50 up to about 37 µM;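 note: cells exposed to compound for 48 hours before readout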). As to conditions: CellTiter-Glo ATP luminescence.
Test [3] in a line: viability loss in pontine glioma line – cell-based, JHH-DIPG-1, MIPE4.0, CellTiter-Glo, qHTS, dose response (AID 1347062; cut-off not given, nearly all actives have AC50 up to about 27 µM;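 for AC50: cells exposed to compound for two days before readout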). As to conditions: JHH-DIPG-1 viability, CellTiter-Glo ATP luminescence.
Test [4] is described as follows: viability loss in pontine glioma line – cell-based, SU-DIPG-IV, MIPE4.0, CellTiter-Glo, qHTS, dose response (AID 1347063; cut-off not given, nearly all actives have AC50 up to about 30 µM;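 note: compound exposure lasted 48 hours before the viability readout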). As to conditions: CellTiter-Glo ATP luminescence.
A short description of test [5]: viability loss in pontine glioma line – cell-based, SU-DIPG-XIII, MIPE5.0, CellTiter-Glo, qHTS, dose response (AID 1347064; cut-off not given, nearly all actives have AC50 up to about 23 µM;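 for AC50: cells exposed to compound for 48 hours before the viability read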). As to conditions: CellTiter-Glo ATP luminescence.
Test [6] can be described thus: viability loss in pontine glioma line – cell-based, SU-DIPG-XXV, MIPE5.0, CellTiter-Glo, qHTS, dose response (AID 1347065; cut-off not given, nearly all actives have AC50 up to about 26 µM;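 note: cells exposed to compound for 48 hours before ATP readout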). As to conditions: CellTiter-Glo ATP luminescence.
The nature of test [7]: JHH-DIPG-1 glioma cell viability, MIPE5.0 library, CellTiter-Glo luminescence, qHTS (AID 1347067; cut-off not given, nearly all actives have AC50 up to about 26 µM;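 note: cells exposed to compound for 48 hours before readout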). As to conditions: JHH-DIPG-1 glioma viability, CellTiter-Glo ATP luminescence.
Test [8] can be described thus: viability loss with induced miR-34 in A549 – imaging, A549 dox-inducible miR-34, nuclei and caspase counts, primary screen (AID 1347080;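 active = compounds whose cell count with miR-34 switched on is under 0.7 times the count with it off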). As to conditions: A549 miR-34 inducible, Hoechst nuclei count, 48 h.
Test [9] is described as follows: compounds altering HSF1 focus formation in cells – imaging, Selleck Cancer Library (AID 1347162; in the data active = plate-normalised HSF1 focus index below about 0.46). As to conditions: human cells, HSF1 nuclear foci imaging, at 10 µM; SSMD: measured here: HSF1 foci SSMD mean; cell count: measured here: cell number; plate-normalised HSF1 focus index: stronger effect = lower value.
Test [10] can be described thus: MELAS cybrid and Rieske KO viability enhancers – cell-based, MELAS cybrids, Rieske KO mouse fibroblasts, CellTiter-Glo, primary screen (AID 1508586;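 active = mean z-score across replicates of 1.96 or higher in either the MELAS or the Rieske mutant cell line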;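 note: z relative to plate mean and SD of compound and empty wells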). As to conditions: low glucose.
Test [11] can be described thus: drug combination growth inhibition, ovarian cancer – cell-based, oncology-focused library, rucaparib conditional, profiling panel (AID 1508598). As to conditions: patient-derived ovarian cancer cells, CellTiter-Glo viability, 144 h, stronger effect = lower value.
A short description of test [12]: growth inhibition of DIPG cells – cell-based, MIPE5.0 library, qHTS (AID 1347068; cut-off not given, nearly all actives have IC50 up to about 30 µM). As to conditions: SU-DIPG-XXV viability.
Setting [13] is: stronger effect = lower value, cell number ratio, induced over uninduced.
Setting [14] is: measured here: relative caspase fold change +Dox/-Dox.
The mark [15] stands for this setting: measured here: total cells with miR-34 induction, stronger effect = lower value.
The mark [16] stands for this setting: measured here: total cells without miR-34 induction.
The mark [17] stands for this setting: MELAS cybrid survival, CellTiter-Glo 48 h, stronger effect = higher value.
Where [18] appears, read: Rieske KO mouse fibroblast survival, CellTiter-Glo 72 h.

As to `COc1c(C)cnc(Cn2cnc3c(Cl)nc(N)nc32)c1C`, the AC50 is 525 nM (active) in [1]; 1180 nM (active) in test [2]; 187 nM (active) in test [3]; 332 nM (active) in test [4]; 1050 nM (active) in [5]; 742 nM (active) in test [6]. Moreover, the AC50 in test [7] is 1050 nM (active). Also, the fold change is 0.993 (inactive) in test [8] (setting [13]) and 1.45 in test [8] (setting [14]). Besides, the cell count in test [8] (setting [15]) was 1950; in test [8] (setting [16]) it was 1960; in test [9] it was 7350. Besides, the SSMD in test [9] is 4.45. Also, the plate-normalised HSF1 focus index in test [9] was 1.16 (inactive). The z-score was 2.83 (active) in test [10] (setting [17]) and 0.0158 in test [10] (setting [18]). Besides, the viability in [11] (at 0.000305 µM, OCI-C5x cells, with rucaparib 10 µM, 100% = cells with rucaparib alone) is 115% (inactive); in [11] (at 0.000305 µM, OCI-C5x cells, without rucaparib), 104% (inactive); in test [11] (at 0.000305 µM, OCI-P5x cells, with rucaparib 20 µM, 100% = cells with rucaparib alone), 111% (inactive); in [11] (at 0.000305 µM, OCI-P5x cells, without rucaparib), 99.7% (active); in [11] (at 0.00122 µM, OCI-C5x cells, with rucaparib 10 µM, 100% = cells with rucaparib alone), 122% (inactive); in test [11] (at 0.00122 µM, OCI-C5x cells, without rucaparib), 111% (inactive). Moreover, the viability is 116% (inactive) in test [11] (at 0.00122 µM, OCI-P5x cells, with rucaparib 20 µM, 100% = cells with rucaparib alone); 110% (inactive) in test [11] (at 0.00122 µM, OCI-P5x cells, without rucaparib); 123% (inactive) in [11] (at 0.00488 µM, OCI-C5x cells, with rucaparib 10 µM, 100% = cells with rucaparib alone); 82.7% (active) in test [11] (at 0.00488 µM, OCI-C5x cells, without rucaparib); 122% (inactive) in test [11] (at 0.00488 µM, OCI-P5x cells, with rucaparib 20 µM, 100% = cells with rucaparib alone); 118% (inactive) in [11] (at 0.00488 µM, OCI-P5x cells, without rucaparib). The viability in [11] (at 0.0195 µM, OCI-C5x cells, with rucaparib 10 µM, 100% = cells with rucaparib alone) was 125% (inactive); in [11] (at 0.0195 µM, OCI-C5x cells, without rucaparib), 111% (inactive); in test [11] (at 0.0195 µM, OCI-P5x cells, with rucaparib 20 µM, 100% = cells with rucaparib alone) it was 128% (inactive); in test [11] (at 0.0195 µM, OCI-P5x cells, without rucaparib), 121% (inactive); in test [11] (at 0.0781 µM, OCI-C5x cells, with rucaparib 10 µM, 100% = cells with rucaparib alone) it was 133% (inactive); in test [11] (at 0.0781 µM, OCI-C5x cells, without rucaparib), 137% (inactive). Besides, the viability is 33.6% (active) in test [11] (at 0.0781 µM, OCI-P5x cells, with rucaparib 20 µM, 100% = cells with rucaparib alone); 68.7% (active) in test [11] (at 0.0781 µM, OCI-P5x cells, without rucaparib); 98.4% (active) in test [11] (at 0.313 µM, OCI-C5x cells, with rucaparib 10 µM, 100% = cells with rucaparib alone); 127% (inactive) in test [11] (at 0.313 µM, OCI-C5x cells, without rucaparib); 20.3% (active) in test [11] (at 0.313 µM, OCI-P5x cells, with rucaparib 20 µM, 100% = cells with rucaparib alone); 9.78% (active) in [11] (at 0.313 µM, OCI-P5x cells, without rucaparib). In addition, the viability in test [11] (at 1.25 µM, OCI-C5x cells, with rucaparib 10 µM, 100% = cells with rucaparib alone) is 12.2% (active); in test [11] (at 1.25 µM, OCI-C5x cells, without rucaparib), 15.4% (active); in test [11] (at 1.25 µM, OCI-P5x cells, with rucaparib 20 µM, 100% = cells with rucaparib alone) it was 9% (active); in [11] (at 1.25 µM, OCI-P5x cells, without rucaparib) it was 7.18% (active); in [11] (at 5 µM, OCI-C5x cells, with rucaparib 10 µM, 100% = cells with rucaparib alone) it was 11.2% (active); in [11] (at 5 µM, OCI-C5x cells, without rucaparib), 10.3% (active). Also, the viability is 9.01% (active) in [11] (at 5 µM, OCI-P5x cells, with rucaparib 20 µM, 100% = cells with rucaparib alone) and 6.09% (active) in test [11] (at 5 µM, OCI-P5x cells, without rucaparib).
Take `CC(C)(C)c1[nH]cnc1/C=c1\[nH]c(=O)/c(=C/c2ccccc2)[nH]c1=O`: the AC50 in [1] was 37.2 nM (active); in [2], 42900 nM (active); in test [3], 340 nM (active); in test [4], 42900 nM (active); in test [5], 166 nM (active); in test [6] it was 46.8 nM (active). Further, the AC50 in [7] was 52.5 nM (active). The compound further gave an SSMD in test [9] of 2.69. This compound also came in with a cell count in test [9] of 7220. Besides, the plate-normalised HSF1 focus index in test [9] is 1.17 (inactive).
On to `Cn1c(=O)n(-c2ccc(C(C)(C)C#N)cc2)c2c3cc(-c4cnc5ccccc5c4)ccc3ncc21`, for which the AC50 in [1] is 481 nM (active); in test [2] it was 2640 nM (active); in test [3], 4180 nM (active); in test [4], 23.5 nM (active); in [5], 855 nM (active); in [6], 135 nM (active). The AC50 in test [7] is 855 nM (active). The compound also had an SSMD in test [9] of -0.518. The compound also registered a cell count in test [9] of 7130. Further, the plate-normalised HSF1 focus index in [9] is 0.984 (inactive).
Turning to `O=C(/C=C/c1cccnc1)NCCCCC1CCN(C(=O)c2ccccc2)CC1`, the AC50 in test [1] was 11.8 nM (active); in test [2], 16.6 nM (active); in test [3] it was 4.18 nM (active); in [4] it was 20.9 nM (active); in test [5] it was 1.86 nM (active); in test [6], 4.68 nM (active). Moreover, the AC50 in test [7] was 4.17 nM (active). For the same compound, the SSMD in test [9] was 1.27. The cell count in [9] was 7280. The plate-normalised HSF1 focus index in [9] was 1.05 (inactive).
For `O=C1c2cccc(O)c2C(=O)c2c(O)cc(CO)cc21`, the call in [1], in test [2], in test [3], in test [4], in test [5] and in test [6] was inactive. Further, the result in test [7] and in [12] was inactive. The fold change in test [8] (setting [13]) was 0.954 (inactive); in [8] (setting [14]) it was 0.691. Further, the results for the cell count in test [8] (setting [15]) and in test [8] (setting [16]) were 7900 and 8280, respectively. The z-score in test [10] (setting [17]) is -0.27 (inactive); in test [10] (setting [18]), 0.836.
